From PubChem BioAssay
RORgamma inh = qHTS for inhibitors of ROR gamma transcriptional activity; Nuclear receptor ROR-gamma (Mus musculus), P51450; Drosophila S2 Gal4-RORgamma UAS-luciferase reporter, 20 h; Potency, µM (titrated, usually from 53.6 µM), for inactives: at the highest dose activity change, negative = inhibition, actives largely listed as inhibitors; 5.4% of 310,000 active; also: potency is read from the fitted curve at half-maximal effect; nearly all actives have a fitted effect of over 60% in size
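Stable Schneider cell line, Gal4 DNA-binding domain fused to ROR gamma, UAS-luciferase. Cmpd 1 hr RT → CuSO4 700 uM final → 20 hr RT → luciferase reagent 10 min → luminescence.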
VP16 counter = VP16 counterscreen qHTS for inhibitors of ROR gamma transcriptional activity; Drosophila S2 Gal4-VP16 UAS-luciferase, luminescence, 20 h; Potency, µM (top dose mostly 53.6 µM), for inactives: top-dose activity, negative = inhibition, actives largely listed as inhibitors; 3.5% of 310,000 active;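 also: Gal4-VP16 expression switched on by copper sulfate through the metallothionein promoter; potency is read from the fitted curve at half-maximal effect; nearly all actives have a fitted effect of over 50% in size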
CtBP-E1A blk = qHTS Assay for Inhibitors of the CtBP/E1A Interaction; AlphaScreen GST-E1A/His-CtBP binding, 1536-well; active compounds read low; activity change, % (concentration not given with the values); 0.49% of 340,000 active; AID 651724, 2012; in the data active = activity change below about -65%; inconclusive = mostly about -30% to -63%
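AlphaScreen with 125 nM GST-E1A and 125 nM His-CtBP (5X stocks) in Tris pH 8.0, 300 mM NaCl, BSA, Tween 20, TCEP. Compounds preincubated 2 h at 37 deg C, then glutathione donor/nickel acceptor beads added for 1 h at 37 deg C in dark.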
Six1-Eya2 inh = qHTS Assay for Inhibitors of the Six1/Eya2 Interaction; 0.56% of 360,000 active; activity change, % (test concentration not listed); AlphaScreen GST-Six1/His-Eya2 binding, biochemical; active compounds read low; in the data active = activity change below about -65%; inconclusive = mostly about -30% to -63%
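Compounds are tested against tagged Six1 and Eya2 proteins bridged by glutathione donor and nickel acceptor beads; after a one-hour incubation at 37 °C without light, AlphaScreen emission is recorded.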
PKM2 act = qHTS Assay for Activators of Human Muscle isoform 2 Pyruvate Kinase. Pyruvate kinase PKM (Homo sapiens), P14618. 0.34% of 260,000 active. Potency, µM (series often up to 57.5 µM), without a hit: top-dose activation, most hits filed as activators. AID 1631, 2009. purified PKM2, Kinase-Glo ATP luminescence, activation; response scale: 0% is enzyme alone, no compound; also: potency is read from the fitted curve at half-maximal effect; nearly all actives have a fitted effect of over 55% in size
Target sequence (P14618 whole entry, looked up, canonical isoform): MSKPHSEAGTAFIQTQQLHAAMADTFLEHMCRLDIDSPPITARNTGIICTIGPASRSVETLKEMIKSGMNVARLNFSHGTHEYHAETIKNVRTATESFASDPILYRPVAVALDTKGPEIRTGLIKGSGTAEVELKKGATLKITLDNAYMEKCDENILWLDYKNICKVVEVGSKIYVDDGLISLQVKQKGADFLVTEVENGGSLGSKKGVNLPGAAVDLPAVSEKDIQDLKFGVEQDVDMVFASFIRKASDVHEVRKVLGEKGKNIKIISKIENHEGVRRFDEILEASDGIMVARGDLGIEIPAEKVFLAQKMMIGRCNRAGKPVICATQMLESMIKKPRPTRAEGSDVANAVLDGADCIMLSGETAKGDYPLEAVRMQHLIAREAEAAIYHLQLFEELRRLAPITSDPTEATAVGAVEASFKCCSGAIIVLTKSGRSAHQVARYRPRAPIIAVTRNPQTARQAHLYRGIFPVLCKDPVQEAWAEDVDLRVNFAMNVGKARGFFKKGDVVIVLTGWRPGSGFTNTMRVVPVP
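Purified hPK-M2 (>95% pure) converted ADP (0.1 mM final) to ATP with 0.5 mM PEP in 50 mM imidazole pH7.2, KCl, MgCl2, Tween 20, BSA; 1 h at room temperature. ATP detected by Kinase-Glo luminescence.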
* marks the source's active call; other numbers are inactive results; ? = inconclusive; · = not tested or not shown; [ ] = dose if it differs, or a comment. Rows were chosen to be rich in hits. Some 5.6% of all compounds tested hit in one or more screens of this group. Unless noted, calls follow the shape of the dose curve; as a rule, active = well fitted curve in the direction sought with a large enough effect; inconclusive = small, poorly fitted or top-dose-only effect, or another doubt; inactive = no such curve, though single readings can be large; an effect the other way counts as inactive or inconclusive. % is scaled to controls: 0 for no effect and ±100 for the full control effect.

SMILES	RORgamma inh	VP16 counter	CtBP-E1A blk	Six1-Eya2 inh	PKM2 act
Cc1cccc(C(=O)n2c(=S)nc3cc(C)ccn32)c1	?	?	8	-2	-6%
COc1ccc2c(c1)CC/C(=C\Nc1ccc3c(c1)OCO3)C2=O	?	3%	2	-10	-1%
Cc1ccc2[nH]c(C(=O)Nc3ccc(F)cc3)cc2c1	10µM*	16%	4	2	4%
Cc1ccc2[nH]c3c(c2c1)CC/C(=C/c1ccccc1)C3=O	4µM*	6.3µM*	-2	-2	-3%
Cc1ccc([N+](=O)[O-])cc1N=Nc1c(C)[nH]n(C(N)=S)c1=O	7.1µM*	10µM*	·	-1	·
CC(C)NC(=O)N(C)C[C@H]1Oc2c(cccc2N(C)C)C(=O)N([C@H](C)CO)C[C@@H]1C	·	·	6	0	·
CC(C)(C)OC(=O)NC(NC(=O)OCC1c2ccccc2-c2ccccc21)C(=O)O (stereo not drawn)	6%	-3%	·	·	·
CCn1cc(C(=O)O)c(=O)c2cc(F)c(N3CCN(C(=S)NC(=O)c4ccc(F)cc4)CC3)cc21	2.5µM*	4µM*	-3	9	-4%
COc1ccc(Nc2ncnc3c2cnn3Cc2ccc(C)cc2)cc1	16%	7%	-1	-10	4%
CCc1nc2c(OCc3cc(Cl)cc(Cl)c3)cccn2c1N(C)C(=O)c1ccc(OC)cc1	·	·	-15	-14	·
Cc1cccc(C(=O)NC(=S)Nc2ccccc2C(F)(F)F)c1	4.5µM*	5.6µM*	-7	-13	1%
COc1ccc(NC(=O)CN(c2ccc([N+](=O)[O-])cc2)S(=O)(=O)c2ccccc2)cc1	-9%	-7%	-5	-17	-14%
CCCCCOC(=O)Nc1nc(=O)n(C2O[C@H](C)[C@@H](O)[C@@H]2O)cc1F (stereo partly drawn)	-12%[10 µM]	-4%	·	·	·
COc1ccc(C(=O)NC(=S)NCC2CCCO2)cc1 (stereo not drawn)	13µM*	?	-2	-2	4%
Cc1ccc(C(=O)NC(=S)N(C)C2CCCCC2)cc1	2.2µM*	3.2µM*	0	-1	-7%
CN(C)/C=N/C(=S)Nc1ccc(F)cc1	11µM*	?	-1	0	0%
Cc1ccc(S(=O)(=O)Nc2ccc3c4c(cccc24)CC3)c(C)c1	·	·	16	-6	·
COc1ccccc1N1CCN(C(=S)NC(=O)/C=C/c2ccccc2)CC1	0.89µM*	7.1µM*	0	19	-1%
COc1cc(SC)ccc1C(=O)Nc1ncc(Cl)cc1Cl	18%	?	7	5	2%
COCCNC(=S)NN=C1CCCCCC1	2µM*	6.3µM*	0	3	0%
C=CCn1c2ccccc2c2n[nH]c(=S)nc21	2.5µM*	3.5µM*	·	1	-11%
CC(C)c1ccc(/C=C2\SC(=O)N(CC(=O)NC3C=CS(=O)(=O)C3)C2=O)cc1 (stereo not drawn)	?	4.5µM*	·	4	·
O=C1CCCCc2sc(Br)c([N+](=O)[O-])c2N1	11µM*	?	5	5	-1%
CCc1nnc(NC(=O)CN2C(=O)/C(=C/c3cc(OC)c(OC)c(OC)c3)SC2=S)s1	16µM*	?	-24	-7	17%
Cc1ccc(CNC(=O)C(NS(=O)(=O)c2cccc3nsnc23)C(C)C)cc1 (stereo not drawn)	-1%	0%	1	2	·
SMILES	RORgamma inh	VP16 counter	CtBP-E1A blk	Six1-Eya2 inh	PKM2 act
Oc1ccc(Cl)cc1/C=C/c1ccc2cccc(O)c2n1	3.2µM*	4.5µM*	-11	3	-7%
CCCCn1c(SC(C)C(N)=O)nc2cc(C(=O)OC)ccc2c1=O (stereo not drawn)	14µM*	-14%	7	6	9%
CCOC(=O)N1CCN(C(=O)C[C@@H]2C[C@@]3(C(=O)OC)CCCCC=C3N(CCc3ccc(OC)c(OC)c3)C2=O)CC1	·	·	-10	2	·
CN(c1ccccc1)c1ccc(/C=C/[N+](=O)[O-])cc1	?	?	3	0	8%
C[C@H]1CN([C@@H](C)CO)C(=O)c2cccc(NS(=O)(=O)c3cn(C)cn3)c2O[C@H]1CN(C)S(C)(=O)=O	·	·	26	19	·
CC1=NN(C(=O)Cn2nc([N+](=O)[O-])c(Br)c2C)C(O)(C(F)(F)F)C1 (stereo not drawn)	10µM*	?	1	9	0%
Cc1nn(C)c(C(=O)NC(=S)Nc2ccccc2O)c1Cl	2µM*	3.2µM*	-7	-5	-9%
OCC[C@@H]1C[C@H](O)[C@@H](O)[C@@]2(OCCCc3cc(C(F)(F)F)ccc32)O1	·	·	4	20	·
c1ccc(C(=C2CCCO2)c2ccccc2)cc1	·	·	-11	19	·
O=S(=O)(NCc1cccs1)c1ccc(Br)cc1	?	-1%	6	10	-1%
O=C(NCCc1c[nH]c2ccccc12)c1ccccc1O	30%	-21%	·	·	·
COc1cc(OC)cc(C(=O)OC/C(O)=C(\C#N)c2nc3ccccc3[nH]2)c1	6.3µM*	18µM*	-6	0	11%
Cc1cccnc1NC(=S)Nc1ccc(Br)cc1Cl	2.5µM*	7.1µM*	·	-9	0%
O=C(NC(=S)Nc1ccc(Br)cn1)c1cccs1	2.2µM*	8.9µM*	·	9	1%
CCc1sc(C(=O)Nc2nccs2)cc1C	7.9µM*	?	-5	-7	·
COc1ccc(Cn2c(/C=C/c3ccccc3)nc3ccccc32)cc1	7.1µM*	?	24	33	-12%
O=C(NC1=NCCS1)c1cc(-c2cccs2)nc2ccccc12	25µM*	?	1	-1	0%
Cc1cc(C)n2c(NC3CCCCC3)c(CC(C)C)nc2n1	·	·	-1	1	·
COc1cccc(CN(C)Cc2nc3cc(C(F)(F)F)ccc3c(=O)[nH]2)c1	2µM*	-19%	-8	-15	2%
CCOc1ccc(CNC(=O)Cn2nc(C)c3c(C)n(-c4ccc(C)cc4)nc3c2=O)cc1	11%	7%	1	-7	·
O=[N+]([O-])c1ccc(Oc2ccc(S(=O)(=O)N3CCOCC3)cn2)cc1	·	·	3	1	·
COCCNC(=S)N/N=C(\C)c1ccc(Cl)s1	0.79µM*	3.2µM*	-6	-15	5%
O=C(CNC(=O)C1COc2ccccc2O1)Nc1ccc(F)c(F)c1 (stereo not drawn)	·	·	5	0	·
COc1ccccc1/C=C/C(=O)NC(=S)NCC1CCCO1 (stereo not drawn)	2.8µM*	?	-6	4	8%
